The text below walks through data of PubChem BioAssay (Tox21).

Assay [1] is described as follows: qHTS assay to identify small molecule antagonists of the thyroid receptor (TR) signaling pathway (AID 743065). For activity, negative = inhibition: series mostly up to about 70 µM. Note: nearly all actives have a fitted effect of over 55% in size. Note: potency is the fitted concentration of half-maximal effect. The method, boiled down:
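Antagonism measured as loss of luciferase signal in GH3 cells stably carrying a TRE-luciferase reporter, co-treated with compound and T3 (1 nM final) for 23.5 h at 37 C. Viability was read in the same well by CellTiter-Fluor.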
For orientation: In qHTS, concentration-response curves come from the screen itself.

Assay [2] has as its system thyroid hormone receptor (rat, GH3 cells). Nature of the assay: qHTS assay to identify small molecule agonists of the thyroid receptor (TR) signaling pathway (AID 743066; calls by dose curve).
For assay [3], the target named is Estrogen receptor (Homo sapiens) (UniProt P03372). Nature of the assay: qHTS assay to identify small molecule antagonists of the estrogen receptor alpha (ER-alpha) signaling pathway (AID 743069; active = well fitted curve in the direction sought with a large enough effect in the signal ratio in the repeat runs, not every such curve was filed as active; the % refers to the signal ratio). The method, boiled down: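 ER-alpha-UAS-bla GripTite HEK293 line; 2% charcoal-stripped FBS overnight; plated, 4 hr 37C/5% CO2; cpd in DMSO + 17beta-estradiol, 18 hr 37C; LiveBLAzer B/G FRET substrate 2 hr RT; fluorescence intensity.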

Assay [4] in a line: qHTS assay to identify small molecule antagonists of the estrogen receptor alpha (ER-alpha) signaling pathway - cell viability counter screen (AID 743074; calls by dose curve;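 note: HEK293 cells carrying ER-alpha-UAS-bla reporter stimulated with 17beta-estradiol; nearly all actives have a fitted effect of over 45% in size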).
The target of assay [5] is Estrogen receptor (Homo sapiens) (UniProt P03372). Nature of the assay: qHTS assay to identify small molecule agonists of the estrogen receptor alpha (ER-alpha) signaling pathway (AID 743075; calls by dose curve;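 note: HEK293 GripTite cells with ER-alpha and UAS-driven beta-lactamase reporter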).
For assay [6] the target is unchanged. Nature of the assay: qHTS assay to identify small molecule agonists of the estrogen receptor alpha (ER-alpha) signaling pathway using the BG1 cell line (AID 743079). Note: nearly all actives have a fitted effect of over 20% in size.
Assay [7] is described as follows: qHTS assay to identify small molecule antagonists of the estrogen receptor alpha (ER-alpha) signaling pathway using the BG1 cell line (AID 743080; calls by dose curve; note: nearly all actives have a fitted effect of over 25% in size; note: potency is the fitted concentration of half-maximal effect; for activity change, negative = inhibition: series mostly up to about 70 µM). The method in brief:
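Antagonist mode: compounds in DMSO were pinned onto BG1-Luc-4E2 cells alongside 17beta-estradiol agonist, incubated 21.5 h, and ERE-driven luciferase measured with ONE-Glo. Cytotoxicity was multiplexed using CellTiter-Fluor fluorescence.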

A short description of assay [8]: qHTS assay to identify small molecule antagonists of the estrogen receptor alpha (ER-alpha) signaling pathway using the BG1 cell line - cell viability counter screen (AID 743081).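 Note: compound given together with 17beta-estradiol as the ER stimulus; series mostly up to about 70 µM; nearly all actives have a fitted effect of over 45% in size.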
The target in assay [9] is Aromatase (Homo sapiens) (UniProt P11511). The experiment in a line: qHTS assay to identify aromatase inhibitors (AID 743083). Note: series mostly up to about 70 µM; nearly all actives have a fitted effect of over 55% in size.
In assay [10] the target is Aryl hydrocarbon receptor (Homo sapiens) (UniProt P35869). Nature of the assay: qHTS assay to identify small molecule that activate the aryl hydrocarbon receptor (AhR) signaling pathway (AID 743085).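 For activation: HG2L7.5c1 human HepG2 liver cells with stably integrated DRE-driven firefly reporter; series mostly up to about 70 µM.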 Note: nearly all actives have a fitted effect of over 15% in size. Note: potency is the fitted concentration of half-maximal effect. The method in brief:
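AhR agonist activity is inferred from enhanced light output of a DRE-controlled firefly luciferase reporter in HepG2 cells, measured with ONE-Glo following 24 h treatment at 37C.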

Assay [11] in a line: qHTS assay to identify small molecule that activate the aryl hydrocarbon receptor (AhR) signaling pathway - cell viability counter screen (AID 743086). For viability change, negative = cytotoxic: series mostly up to about 70 µM. Note: nearly all actives have a fitted effect of over 45% in size. Note: potency is the fitted concentration of half-maximal effect. The method, boiled down: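 Cytotoxicity counter screen: CellTiter-Fluor signal (30 min, 37 C) in 4000 HepG2 cells/well carrying the DRE-luciferase reporter, following 24 h compound exposure at 37 C.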
Assay [12] addresses Peroxisome proliferator-activated receptor gamma (Homo sapiens) (UniProt P37231). Nature of the assay: qHTS assay to identify small molecule agonists of the peroxisome proliferator-activated receptor gamma (PPARg) signaling pathway (AID 743094; active = well fitted activation curve with a large enough effect in the signal ratio in the repeat runs, not every such curve was filed as active; the % refers to the signal ratio). The method in brief: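 Compounds dissolved in DMSO were added to PPARg UAS-bla HEK293H cells for 17 h at 37C, and reporter expression was quantified by fluorescence intensity after 1 h with LiveBLAzer B/G FRET substrate.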

Assay [13] has the same target. The experiment in a line: qHTS assay to identify small molecule antagonists of the peroxisome proliferator-activated receptor gamma (PPARg) signaling pathway (AID 743191; calls by dose curve; note: series mostly up to about 63 µM; nearly all actives have a fitted effect of over 30% in size). The method in brief: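 Beta-lactamase reporter under UAS control in HEK293H PPARg-bla cells; compound treatment 17 h at 37C. Read-out: fluorescence intensity after 1 h room-temperature incubation with LiveBLAzer B/G FRET substrate.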

The nature of assay [14]: qHTS assay to identify small molecule antagonists of the peroxisome proliferator-activated receptor gamma (PPARg) signaling pathway - cell viability counter screen (AID 743194). Note: nearly all actives have a fitted effect of over 55% in size. The method in brief: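 Viability was measured as CellTiter-Glo luminescence in GeneBLAzer PPARg UAS-bla HEK293H cells. These cells had been exposed 17 h at 37 C to compounds together with rosiglitazone at 50 nM final, with the beta-lactamase readout taken in the same wells.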

Assay [15] can be described thus: qHTS assay for small molecule agonists of the antioxidant response element (ARE) signaling pathway - cell viability counter screen (AID 743203; calls by dose curve; note: nearly all actives have a fitted effect of over 55% in size). The method, boiled down: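 Following 16 hrs of compound treatment at 37C, HepG2 cells with an ARE-controlled beta-lactamase gene were lysed with CellTiter-Glo. Luminescence was read after 30 min at room temperature.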
Assay [16] is described as follows: qHTS assay for small molecule activators of the heat shock response signaling pathway - cell viability counter screen (AID 743209). Note: nearly all actives have a fitted effect of over 50% in size. The method, boiled down: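 Readout: CellTiter-Glo luminescence, 30 min at room temperature. System: HSE-bla HeLa cells, 1500/well, plated overnight. Treatment: compounds in DMSO, 5 h at 37 C.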
The nature of assay [17]: qHTS assay for small molecule activators of the heat shock response signaling pathway (AID 743210; active = well fitted activation curve with a large enough effect in the signal ratio in the repeat runs, with a control signal flat, not every such curve was filed as active; the % refers to the signal ratio;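 note: HeLa cells with beta-lactamase reporter driven by heat shock elements; series mostly up to about 63 µM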). The method, boiled down:
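HeLa HSE-bla cells, overnight plating; cpd in DMSO 5 h, 37 C; LiveBLAzer B/G FRET substrate 2.5 h RT; fluorescence intensity read.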

Assay [18] can be described thus: qHTS assay to identify small molecule agonists of the peroxisome proliferator-activated receptor delta (PPARd) signaling pathway - cell viability counter screen (AID 743211). Note: nearly all actives have a fitted effect of over 55% in size. The method in brief:
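qHTS cell viability: PPARd-bla HEK293H; 17 h cpd, 37C; CellTiter-Glo, luminescence at 30 min RT.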

A short description of assay [19]: qHTS assay to identify aromatase inhibitors - cell viability counter screen (AID 743084). Note: potency is the fitted concentration of half-maximal effect.
Assay [20] can be described thus: qHTS assay for small molecule agonists of the antioxidant response element (ARE) signaling pathway (AID 743202; active = well fitted activation curve with a large enough effect in the signal ratio in the repeat runs, not every such curve was filed as active; the % refers to the signal ratio). The method, boiled down: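 Quantitative high-throughput format in HepG2 cells bearing an integrated ARE-beta-lactamase reporter. Compound exposure lasted 16 h at 37 C, and fluorescence was read 2 h after adding LiveBLAzer B/G substrate at room temperature.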

Several values for one entry are separate records, joined by “and”; a condition that tells them apart may be missing. Equal entries are not always repeated. Inconclusive results are not listed. A structure can be active in one record and inactive in another. Activity calls are given as the source filed them. Unless noted, calls come from the whole dose curve; as a rule, active = well fitted curve in the direction sought with a large enough effect in the repeat runs; inconclusive = weak or mixed curves; inactive = no such curve, though single readings can be large; an effect the other way counts as inactive or inconclusive.
% is set by controls: 0 for no effect and ±100 for the full control effect.

Aromatase (Homo sapiens), sequence (P11511 whole entry, looked up): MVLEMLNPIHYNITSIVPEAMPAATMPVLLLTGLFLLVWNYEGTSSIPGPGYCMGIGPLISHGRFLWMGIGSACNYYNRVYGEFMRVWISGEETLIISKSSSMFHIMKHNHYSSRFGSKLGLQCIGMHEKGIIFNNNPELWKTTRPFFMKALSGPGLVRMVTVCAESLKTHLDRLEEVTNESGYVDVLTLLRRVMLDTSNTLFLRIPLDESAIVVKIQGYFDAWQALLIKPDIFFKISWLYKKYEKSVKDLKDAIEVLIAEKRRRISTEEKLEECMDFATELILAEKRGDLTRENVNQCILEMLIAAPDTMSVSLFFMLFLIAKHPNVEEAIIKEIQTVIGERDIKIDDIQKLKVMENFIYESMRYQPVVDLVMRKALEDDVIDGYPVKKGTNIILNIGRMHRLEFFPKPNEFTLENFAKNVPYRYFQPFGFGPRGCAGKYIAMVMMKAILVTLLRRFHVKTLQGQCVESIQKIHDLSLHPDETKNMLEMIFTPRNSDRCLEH
Aryl hydrocarbon receptor (Homo sapiens), sequence (P35869 whole entry, looked up): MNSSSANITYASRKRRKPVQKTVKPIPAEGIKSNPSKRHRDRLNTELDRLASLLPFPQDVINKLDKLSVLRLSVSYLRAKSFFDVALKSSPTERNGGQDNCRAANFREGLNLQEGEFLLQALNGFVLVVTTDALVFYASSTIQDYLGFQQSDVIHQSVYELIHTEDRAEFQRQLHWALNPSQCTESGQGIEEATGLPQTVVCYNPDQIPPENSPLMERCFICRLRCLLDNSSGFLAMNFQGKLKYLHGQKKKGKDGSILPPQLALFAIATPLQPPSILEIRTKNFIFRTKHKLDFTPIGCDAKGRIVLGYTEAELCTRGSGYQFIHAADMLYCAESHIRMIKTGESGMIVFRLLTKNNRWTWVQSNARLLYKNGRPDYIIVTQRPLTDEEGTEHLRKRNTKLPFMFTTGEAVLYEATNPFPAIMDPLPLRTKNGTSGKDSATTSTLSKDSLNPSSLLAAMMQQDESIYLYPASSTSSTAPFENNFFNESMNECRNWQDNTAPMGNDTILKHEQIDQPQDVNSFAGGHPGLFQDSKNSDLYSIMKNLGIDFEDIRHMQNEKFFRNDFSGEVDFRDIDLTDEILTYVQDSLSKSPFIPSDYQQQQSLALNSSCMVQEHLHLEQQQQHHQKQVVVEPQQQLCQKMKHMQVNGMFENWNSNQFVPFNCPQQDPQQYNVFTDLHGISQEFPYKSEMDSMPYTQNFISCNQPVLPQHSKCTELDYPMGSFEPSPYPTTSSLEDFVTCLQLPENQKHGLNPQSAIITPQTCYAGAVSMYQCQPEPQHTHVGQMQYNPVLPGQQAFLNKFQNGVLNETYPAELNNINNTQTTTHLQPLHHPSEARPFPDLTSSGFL
Peroxisome proliferator-activated receptor gamma (Homo sapiens), sequence (P37231 whole entry, looked up): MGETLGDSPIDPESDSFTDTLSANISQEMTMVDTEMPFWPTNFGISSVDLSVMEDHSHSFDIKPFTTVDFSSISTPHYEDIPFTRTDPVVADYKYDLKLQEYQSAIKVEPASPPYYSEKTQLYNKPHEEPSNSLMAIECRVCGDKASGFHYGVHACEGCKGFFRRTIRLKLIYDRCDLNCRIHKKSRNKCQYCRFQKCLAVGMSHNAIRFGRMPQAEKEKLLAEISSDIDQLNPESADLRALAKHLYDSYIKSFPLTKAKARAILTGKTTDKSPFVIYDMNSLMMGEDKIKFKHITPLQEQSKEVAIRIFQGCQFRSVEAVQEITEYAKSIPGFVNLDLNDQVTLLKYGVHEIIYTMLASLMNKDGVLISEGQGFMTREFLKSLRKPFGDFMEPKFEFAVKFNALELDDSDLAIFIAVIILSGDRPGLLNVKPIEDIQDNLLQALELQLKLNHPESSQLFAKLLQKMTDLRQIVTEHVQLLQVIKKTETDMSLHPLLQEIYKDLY
Estrogen receptor (Homo sapiens), sequence (P03372 whole entry, looked up): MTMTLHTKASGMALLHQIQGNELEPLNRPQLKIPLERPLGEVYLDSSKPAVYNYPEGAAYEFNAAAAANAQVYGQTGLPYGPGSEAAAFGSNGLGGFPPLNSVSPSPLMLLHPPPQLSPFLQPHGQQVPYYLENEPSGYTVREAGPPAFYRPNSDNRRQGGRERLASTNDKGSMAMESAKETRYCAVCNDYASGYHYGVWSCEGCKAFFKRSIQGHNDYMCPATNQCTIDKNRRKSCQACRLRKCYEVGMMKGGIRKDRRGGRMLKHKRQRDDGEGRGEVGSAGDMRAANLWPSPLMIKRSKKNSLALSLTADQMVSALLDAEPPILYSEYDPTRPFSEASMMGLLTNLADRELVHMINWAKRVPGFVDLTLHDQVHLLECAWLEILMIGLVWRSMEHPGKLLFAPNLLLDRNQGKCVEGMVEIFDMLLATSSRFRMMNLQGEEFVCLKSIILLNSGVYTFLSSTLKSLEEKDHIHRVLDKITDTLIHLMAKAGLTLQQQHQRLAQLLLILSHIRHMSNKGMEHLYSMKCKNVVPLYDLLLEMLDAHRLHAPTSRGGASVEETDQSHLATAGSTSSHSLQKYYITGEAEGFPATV

In the case of `COCCOC[C@H](CC1(C(=O)NC2CCC(C(=O)O)CC2)CCCC1)C(=O)Oc1ccc2c(c1)CCC2` (some centres undefined), the Potency result in [1], in assay [3], in assay [4], in [5], in assay [6] and in assay [7] was “inactive” throughout. The Potency result in assay [10], in assay [11], in assay [12] and in assay [13] was “inactive” throughout. In addition, the molecule was classed as inactive in assay [2], in assay [8], in assay [9], in [14], in [15] and in assay [16]. For the same molecule, the outcome in assay [17] and in [18] was inactive.
Consider `CC(CO)(CO)[N+](=O)[O-]`, for which the Potency entry in assay [1], in [3], in [4], in assay [5], in assay [7] and in assay [19] was “inactive” each time. For the same molecule, the Potency result in assay [10], in assay [11] and in assay [13] was “inactive” each time. The molecule was called inactive in assay [2], in assay [8], in assay [14], in assay [15], in assay [16] and in assay [18].
Consider `[O-][n+]1cccc(CO)c1`, for which the Potency result in assay [1], in assay [3], in assay [4], in assay [5], in [7] and in assay [10] was “inactive” each time. The Potency result in [11], in assay [12] and in assay [13] was “inactive” throughout. Moreover, the outcome in assay [2], in assay [8], in assay [9], in assay [14], in [16] and in assay [17] was inactive. In assay [18], the molecule was called inactive.
On to `Cc1cc(C)c(N=Nc2c(O)c(S(=O)(=O)O)cc3cc(S(=O)(=O)O)ccc23)cc1C`, for which the activity, negative = inhibition is -3.21% [at 8.44 µM] (inactive) in assay [1], -5.6% [at 6.71 µM] (inactive) in [3] and -5.99% [at 8.47 µM] (inactive) in assay [9]. Further, the activation was 0.237% [at 8.08 µM] (inactive) in [2]; -3.26% [at 6.71 µM] (inactive) in [5]; 5.28% [at 8.47 µM] (inactive) in [6]; -3.38% [at 8.47 µM] (inactive) in assay [10]; -8.59% [at 8.36 µM] (inactive) in assay [20]; -0.565% [at 5.95 µM] (inactive) in assay [17]. Moreover, the activity, negative = cytotoxicity in [4] is -15.7% [at 6.72 µM] (inactive). Also, the activity change, negative = inhibition in assay [7] was -1.62% [at 8.47 µM] (inactive). In addition, the activity change, negative = cytotoxicity in [8] was -6.97% [at 8.47 µM] (inactive); in [14], -10.4% [at 5.95 µM] (inactive); in [16], -2.28% [at 5.95 µM] (inactive); in assay [18], -0.611% [at 5.95 µM] (inactive). Besides, the values for the viability change, negative = cytotoxic in assay [11] and in assay [15] were -19.3% [at 8.47 µM] (inactive) and -2.33% [at 8.36 µM] (inactive), respectively.
On to `CN(C)CCCN(C)CCCN(C)C`, for which the Potency result in assay [1], in assay [3], in assay [4], in assay [5], in assay [7] and in [19] was “inactive” each time. In addition, the Potency result in assay [10], in [11], in [13] and in assay [20] was “inactive” in each case. In addition, the molecule was called inactive in assay [2], in assay [8], in [9], in assay [14], in assay [15] and in assay [16]. For the same molecule, the call in assay [17] and in assay [18] was inactive.
On to `CC(C)(C)c1ccc(-c2ccc(C(C)(C)C)cc2)cc1`, for which the Potency result in [1], in assay [3], in assay [4], in assay [5], in assay [6] and in assay [19] was “inactive” in each case. Further, the Potency result in assay [10], in [11] and in assay [20] was “inactive” throughout. Also, the outcome in assay [2], in assay [8], in assay [9], in assay [14], in [15] and in assay [16] was inactive. In addition, the molecule was called inactive in [18].
Consider `CC(=O)O[C@@]12CO[C@@H]1C[C@H](O)[C@@]1(C)C(=O)[C@H](O)C3=C(C)[C@@H](OC(=O)[C@H](O)[C@@H](NC(=O)OC(C)(C)C)c4ccccc4)C[C@@](O)([C@@H](OC(=O)c4ccccc4)[C@H]21)C3(C)C`, for which the Potency in [1] was 0.0298 µM (active); in [7], 59.6 nM (active) and inactive; in assay [19] it was 26.6 µM (active); in assay [11], 33.5 µM (active) and 26.6 µM (active). Further, the result in assay [2], in [8], in assay [9], in [14], in [15] and in assay [16] was inactive. Further, the outcome in assay [17] and in assay [18] was inactive. The Potency entry in [3], in assay [5], in assay [6], in assay [10] and in assay [13] was “inactive” throughout.
On to `CNC(=O)Nc1ccc(Cl)c(Cl)c1`, for which the Potency is 30.6 µM (active) in assay [1] and 54.5 µM (active) in assay [10]. The outcome in [2], in assay [8], in assay [9], in assay [14], in assay [16] and in assay [17] was inactive. Besides, the outcome in assay [18] was inactive. For the same molecule, the Potency result in assay [3], in [4], in assay [6], in assay [19], in assay [11] and in assay [12] was “inactive” throughout.
Regarding `C=CCCC(=O)O`, the Potency entry in assay [1], in [3], in assay [4], in [5], in assay [7] and in assay [19] was “inactive” each time. Also, the Potency result in assay [10], in assay [12], in assay [13] and in assay [20] was “inactive” each time. Besides, the call in [2], in assay [8], in assay [9], in assay [14], in assay [16] and in assay [17] was inactive. Further, the result in [18] was inactive.
